Source: PubChem BioAssay
Shown are actives, neighbours in structure and some others; about 7.8% of the full set was active somewhere.
Vaccinia mCherry: inhibitors of vaccinia virus infection (mCherry reporter signal); Vaccinia virus mCherry reporter infection, fluorescence; Potency, µM (titrated, usually from 36.5 µM), actives largely listed as inhibitors; 310,000 tested, 0.63% active; calls by dose curve; tested in A549 cells; note: nearly all actives have a fitted effect of over 35% in size
MARV entry inh: inhibitors of Marburg virus binding or cell entry | Potency, µM (titrated, usually from 37.8 µM), most hits filed as inhibitors | Marburg virus pseudotyped entry inhibition, cell reporter | 300,000 tested, 1.8% active; calls by dose curve; tested in HEK293 cells
Lassa entry inh: Lassa virus entry inhibition | Lassa virus pseudotype entry inhibition, cell reporter | Potency, µM (doses to about 37.9 µM), most hits filed as inhibitors | 300,000 tested, 1.2% active | AID 540256; calls by dose curve; tested in HEK293 cells; note: nearly all actives have a fitted effect of over 50% in size
HCV inh: inhibitors of hepatitis C virus infection. Huh7.5.1 HCVcc-Cre infection, luciferase reporter, 44 h. Potency, µM (top dose mostly 41.8 µM), actives largely listed as inhibitors. 340,000 tested, 3.4% active; active = well fitted inhibition curve with a large enough effect; inconclusive = small, poorly fitted or top-dose-only effect, or another doubt; inactive = no such curve, though single readings can be large or run the other way
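Cells seeded at 1,000/well and cultured 4 h, then compounds added followed by HCVcc-Cre virus (~0.5 moi). After 44 h further culture, luciferase substrate was added, plates held 15 min at room temperature, and luminescence read for 15 sec.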
VACV Venus inh: vaccinia inhibition (Venus reporter) | Vaccinia virus Venus reporter expression, fluorescence | Potency, µM (doses to about 36.5 µM), actives largely listed as inhibitors | 330,000 tested, 0.46% active; calls by dose curve; tested in A549 cells; note: nearly all actives have a fitted effect of over 30% in size
HCMV antiviral: blocks human cytomegalovirus replication. HFF cells, HCMV-luciferase reporter, 72 h; active compounds read low. activity change, negative = inhibition, % at 57.5 µM. 410,000 tested, 4.5% active; in the data active = activity change below about -60%; inconclusive = no clear call, values can overlap the other calls; inactive = above about -39%
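Human foreskin fibroblasts infected with luciferase-reporter HCMV at MOI 1 PFU/cell, compounds at two doses. Luciferase measured 72 h post infection; normalized to buffer-only basal and Salinomycin (10uM) controls.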
A number is an active result; i = inactive; ? = inconclusive; nt = no result given; ! = not confirmed by another sample; [ ] = another dose, or the depositor's remark.

SMILES | Vaccinia mCherry | MARV entry inh | Lassa entry inh | HCV inh | VACV Venus inh | HCMV antiviral
Cc1cccc(C(=O)N/N=C/c2coc3ccccc3c2=O)c1 | nt | nt | nt | i | nt | i
CN(CC(=O)Nc1ccc(F)cc1)C(=O)c1cccc(S(=O)(=O)N2CCN(c3ccc(F)cc3)CC2)c1 | ? | ? | ? | 8.9µM | ? | -63
CCOC(=O)CNC(=O)C1c2ccccc2C(=O)N(c2ccc(OC)cc2)C1c1ccc(OC)cc1 (centres undefined) | nt | i | ? | i | nt | i
O=C1CC(c2ccccc2)CC(O)=C1C=Nc1ccccc1O (centres undefined) | ? | nt | nt | i | ? | -75
CCCCC(=O)NC(c1ccccc1Cl)c1ccc2cccnc2c1O (centres undefined) | nt | nt | nt | 2.2µM | nt | -96
COc1ccc(/C=N/NC(=O)c2cccnc2)cc1CSc1nc2ccccc2s1 | ? | i | i | i | i | ?
O=C(/C=C/c1ccc(O)cc1)c1ccc(O)cc1O | ? | 10µM! | ? | i | ? | i
COc1ccc(Nc2nc3ccc(C)cc3nc2-n2nc(C)cc2C)cc1Cl | i | i | i | nt | i | i
CC1(C)CCC[C@]2(C)[C@H]3CC(=O)O[C@]3(C)CC[C@@H]12 | i | i | i | i | i | i
CCN(CC)C(=O)c1sc(NC(=O)Cc2cccs2)c(C#N)c1C | i | i | i | i | i | i
COC(=O)c1ccc(CNC(=O)COC(=O)c2ccc(N(C)C)cc2)cc1 | i | ? | ? | i | i | -66
Cc1cc2c(NC3CCCCC3)ncnc2s1 | i | ? | ? | 10µM | i | ?
Cc1cc(C)cc(N2CCn3c2nc2c3c(=O)n(CCc3ccccc3)c(=O)n2C)c1 | i | nt | ? | nt | i | i
C(=N\Nc1nc2ccccc2[nH]1)/c1cccc2cccnc12 | nt | nt | nt | 3.98µM | nt | -100.9
Cc1ccc2nc(SCC(=O)c3ccccc3)nc(=O)n2c1 | i | ? | 10µM | i | i | i
Cc1noc(/C=C/c2cccs2)c1S(=O)(=O)N1CCC(C(=O)Nc2ccc(F)c(Cl)c2)CC1 | i | i | i | nt | i | -73
c1ccc2c(c1)ccn2-n1ccc2ccccc21 | ? | nt | nt | nt | i | nt
CCOC(=O)N1CCN(c2ncc3c(n2)CC(c2ccc(Cl)cc2)CC3=O)CC1 (centres undefined) | i | i | ? | nt | i | -103
CCOC(=O)c1cc([N+](=O)[O-])cc([N+](=O)[O-])c1Sc1ncnc2nc[nH]c12 | ? | ? | 1.4µM | ? | i | i
COc1cc2cnc(-c3ccccc3)cc2cc1OC | i | nt | nt | 22µM | i | i
CC1=C(C)C(=O)C(N2CCOCC2)=CC1=O | nt | i | nt | i | nt | -68
Cc1cccc(N/N=C(\C(N)=O)C2=NC(C)(C)Cc3ccccc32)c1 | ? | ? | 6.3µM | 11µM | ? | -98
CCOC(=O)c1ccc(NC(=O)c2nc[nH]c2C(=O)NC)cc1 | i | nt | nt | ? | i | i
O=[N+]([O-])c1ccc(-c2nc(Nc3ccc(O)cc3)c3ccccc3n2)cc1 | nt | nt | nt | ? | nt | i
CC(C)(C)N(NC(=O)Nc1ccc(F)cc1)C(=O)c1ccccc1 | i | i | i | i | i | i
SMILES | Vaccinia mCherry | MARV entry inh | Lassa entry inh | HCV inh | VACV Venus inh | HCMV antiviral
COc1ccc(CNC(=O)O[C@H]2CC[C@@]34CCCN3C(=O)CCC[C@H]4[C@H]2Cc2ccccc2)cc1OC | nt | nt | nt | nt | nt | i
O=C(c1ccccc1F)N1CCN(S(=O)(=O)c2ccc3ccccc3c2)CC1 | nt | nt | nt | i | nt | i
O=C(C/C=N\O)Nc1ccc(Oc2ccccc2)cc1 | ? | i | i | i | i | i
CNc1oc(Cc2cccc3ccccc23)nc1C#N | i | i | i | i | i | i
CCOc1ccc(/C=N/NC(=O)c2[nH]ncc2Br)c(O)c1 | 1.3µM | 6.5µM | 1.8µM | 22µM | ? | -101
Cc1ccccc1C(=O)N1CCN(c2ccc(NC(=O)c3cccc(OC(C)C)c3)cc2)CC1 | i | i | i | ? | i | i
O=C1c2ccccc2C(=O)N1CC(=O)N1c2ccccc2Sc2ccc(C(F)(F)F)cc21 | i | i | i | i | i | i
